# Among all 310,000 compounds or so, about 14,000 (4.5%) showed an effect of 50% or more. The effect is printed as a negative number. Many of the other results were omitted from the sample, so strong results are more common in it than they were.
# Target: human ether-à-go-go-related gene (hERG) potassium channel (human, UniProt Q12809)
# Test: primary screen, population patch clamp on CHO cells stably expressing hERG; higher = less effect of the substance
# 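Also: peak tail current of the secondary pulse compared with the same well before compound.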
# Chain of human ether-à-go-go-related gene (hERG) potassium channel (Q12809 whole entry, looked up): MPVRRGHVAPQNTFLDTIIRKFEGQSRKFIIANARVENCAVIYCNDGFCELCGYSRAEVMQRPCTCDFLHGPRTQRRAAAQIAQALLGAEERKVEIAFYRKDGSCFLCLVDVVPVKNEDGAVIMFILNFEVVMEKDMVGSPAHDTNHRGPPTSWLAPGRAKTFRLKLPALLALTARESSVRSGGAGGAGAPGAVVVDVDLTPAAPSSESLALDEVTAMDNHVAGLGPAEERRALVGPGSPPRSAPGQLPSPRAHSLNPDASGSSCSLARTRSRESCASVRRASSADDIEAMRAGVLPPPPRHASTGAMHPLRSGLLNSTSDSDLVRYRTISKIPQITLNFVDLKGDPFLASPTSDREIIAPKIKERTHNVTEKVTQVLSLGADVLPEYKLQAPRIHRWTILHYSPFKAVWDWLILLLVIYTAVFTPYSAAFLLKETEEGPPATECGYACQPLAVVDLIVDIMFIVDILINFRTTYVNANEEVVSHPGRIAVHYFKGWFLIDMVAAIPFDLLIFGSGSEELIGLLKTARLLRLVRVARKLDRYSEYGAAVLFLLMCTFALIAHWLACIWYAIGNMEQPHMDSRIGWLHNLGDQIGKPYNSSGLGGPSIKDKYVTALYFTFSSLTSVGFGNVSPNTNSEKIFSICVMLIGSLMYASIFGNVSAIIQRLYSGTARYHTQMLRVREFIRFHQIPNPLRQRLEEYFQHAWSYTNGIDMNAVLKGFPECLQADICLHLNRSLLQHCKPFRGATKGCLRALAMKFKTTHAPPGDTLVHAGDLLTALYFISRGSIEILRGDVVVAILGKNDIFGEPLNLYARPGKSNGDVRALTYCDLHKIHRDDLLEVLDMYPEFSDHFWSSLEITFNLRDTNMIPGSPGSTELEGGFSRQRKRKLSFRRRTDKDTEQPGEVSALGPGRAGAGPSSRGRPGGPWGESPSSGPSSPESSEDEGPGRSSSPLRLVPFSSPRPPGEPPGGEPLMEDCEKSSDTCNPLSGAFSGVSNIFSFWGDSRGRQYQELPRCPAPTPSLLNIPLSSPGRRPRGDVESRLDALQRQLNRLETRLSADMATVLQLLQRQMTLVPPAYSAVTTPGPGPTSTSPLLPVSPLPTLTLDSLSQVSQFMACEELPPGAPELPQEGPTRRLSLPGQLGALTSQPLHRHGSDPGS
row,SMILES,"hERG current change (%, negative = inhibition) at 10uM [%]"
1,O=C(COc1cccc2cccnc12)N/N=C1\SCC(=O)N1Cc1ccccc1,-44.8
2,O=C(CNC(=O)c1ccccc1Cl)OC1CCOC1=O (stereo not drawn),13.5
3,Cc1cc(NCCN2CCOCC2)n2nc(C)c(-c3ccc(Cl)cc3)c2n1,-50.2
4,CCOCCCN(C)C1CCN(C(=O)c2oc3ccccc3c2NC(=O)c2ccc(F)cc2)CC1,-77.5
5,O=C(NCc1ccccc1)C12CN(Cc3ccccc3)CC1C(c1cccc([N+](=O)[O-])c1)=NO2 (stereo not drawn),-14.6
6,Nc1c(Cl)ncnc1N/N=C/c1ccnc2ccccc12,1.91
7,O=C(CNC(=S)N(CCCN1CCOCC1)Cc1cccs1)NCc1ccc(Cl)cc1,-67.7
8,CCCCSCCCNC(=O)c1cn(C)c2ccc(S(=O)(=O)N3CCCC3)cc2c1=O,11.2
9,O=C(Nc1ccc2c(c1)OCCO2)C1CCN(C(=O)c2ccc([N+](=O)[O-])cc2)CC1,-65.6
10,O=C(CN1CCC(n2nnc3cc(F)ccc32)CC1)NCCc1ccccc1,-41.5
11,CC(=O)N1CCN(c2ccccc2NC(=O)COc2ccc(Cl)cc2Cl)CC1,-22.3
12,CCC(C)NC(=O)COc1ccccc1[N+](=O)[O-] (stereo not drawn),16
13,Cc1c(C(=O)NCC(c2ccco2)N(C)C)oc2c(Cl)cccc12 (stereo not drawn),-36.9
14,COc1cccc2cc(C(=O)NC(C)c3ccccc3)c(=O)oc12 (stereo not drawn),16.3
15,CC1(C)CC(O)C(C)(C)N1O (stereo not drawn),3.9
16,CCN(CC)CCCN1C(=O)CSC1c1ccc([N+](=O)[O-])cc1.Cl (stereo not drawn),-72.8
17,CC1CN(CCCSc2ccc(Cl)cc2)CC(C)O1.O=C(O)C(=O)O (stereo not drawn),-47.9
18,O=C(N/N=C\c1ccc[nH]1)c1cncc(Br)c1,3.82
19,O=C(NCc1ccco1)c1cc(-c2ccccc2)nn1CC1CC(c2cccnc2)=NO1 (stereo not drawn),-63.9
20,Cc1cc(Br)ccc1NC(=O)c1cnc(N2CCN(c3ccccn3)CC2)c2ccccc12,10
21,CCN(C(=O)COC(=O)CCS(=O)(=O)c1ccc(C)cc1)C1CCS(=O)(=O)C1 (stereo not drawn),12.9
22,Cc1cc(-c2ccccc2)n2ncnc2n1,12.5

row,SMILES,"hERG current change (%, negative = inhibition) at 10uM [%]"
1,CS(=O)(=O)Nc1ccc(C(=O)Nc2ccccc2-c2ccccc2)cc1,-65.9
2,CCCN1CCC(=NNC(=O)CSc2cc(C)c(Br)cc2C)CC1,-28
3,CCCCC(CCC(=O)O)(C(=O)OCC)c1csc(Nc2ccc(C)cc2)n1 (stereo not drawn),-0.891
4,COc1cc(OC)c(CN2CCc3c([nH]c4ccccc34)C2)cc1Br,-54.9
5,C=CCn1c(SCn2nnc3ccccc3c2=O)nnc1-c1ccc(F)cc1,-28.9
6,CSc1nnc(NC(=O)c2ccc(C)c(S(=O)(=O)N3CCOCC3)c2)s1,0.594
7,CCOC(=O)c1oc2ccccc2c1CN1CCN(c2ccccc2)CC1.Cl,-26.6
8,NC(=O)C1CCN(/C=C2\C(=O)NC(=O)N(Cc3ccco3)C2=O)CC1,6.74
9,Cc1ccc(NC(=O)c2cc([N+](=O)[O-])ccc2Cl)c(O)c1,-4.12
10,O=C(COc1cccc2c1CCN(Cc1ccccc1)C2=O)NCc1ccco1,-70.3
11,COCCCNCCCOc1ccc(Cl)cc1Br,-39.2
12,CN(CC(O)COC(c1ccccc1)c1ccccc1)C1CCCCC1 (stereo not drawn),-68.4
13,O=C(COc1ccc2ccccc2c1)N1CCN(C(=O)c2ccco2)CC1,-61.7
14,N#Cc1nc(COc2cccc(Cl)c2)oc1NCc1ccncc1,-73.7
15,O=C1C(=O)N(CCN2CCOCC2)C(c2ccncc2)/C1=C(/O)c1ccc2c(c1)OCO2 (stereo not drawn),8.87
16,O=C(Cn1c[n+](CC(=O)c2ccc([N+](=O)[O-])cc2)cn1)c1ccc([N+](=O)[O-])cc1.[Br-],21.3
17,Cc1ccc(C(=O)NNC(=O)CSc2nnc(-c3ccncc3)n2C)cc1,24.9
18,N=c1c(C(=O)NCc2ccco2)cc2c(=O)n3ccccc3nc2n1C1CCCC1,-77
19,Cc1ccc(C(=O)c2cc([N+](=O)[O-])ccc2N2CCCCC2)cc1C,6.24
20,Br.Cc1csc(=Nc2ccccc2)n1C,-2.07
21,COc1cc(NC(=O)c2ccc(COCC(F)(F)F)o2)cc(OC)c1OC,-16.8
22,CCN(CC)CCNc1nc2c(c(=O)n(C)c(=O)n2C)n1C/C=C(/C)Cl,-58.9

row,SMILES,"hERG current change (%, negative = inhibition) at 10uM [%]"
1,COc1ccc(CN2CCN(CC3CC3)CC2CCO)cc1C (stereo not drawn),-0.194
2,COc1cccc(N2CCN(Cc3nc(N)nc(Nc4ccccc4OC)n3)CC2)c1,-25.6
3,CN(C)S(=O)(=O)c1cccc(NC(=S)NC2CCCCC2)c1,6.69
4,C=CCNC(=O)c1onc(CSc2ccc(F)cc2)c1C(=O)NCCOC,-43
5,COCCCN1C(=O)c2ccc(C(=O)O)cc2C1=O,-0.568
6,CNC(=O)c1c[nH]n2c(=O)c(Cc3ccccc3F)c(C)nc12,16.9
7,COc1ccc(OC)c(CNC(=O)C2CCN(S(=O)(=O)N3CCC(C)CC3)CC2)c1,-31.8
8,c1ccc2oc(-c3[nH]ncc3CN3CCSCC3)cc2c1,-5.92
9,CN(C)CCCN(C(=O)COc1ccccc1)c1nc2ccc(F)cc2s1.Cl,-68
10,CN(CC(=O)Nc1ccccc1Cl)C(=O)COC(=O)c1ccccc1[N+](=O)[O-],-6.07
11,CC1CCC(C(C)C)C(OC(=O)COC(=O)c2cccn2C)C1 (stereo not drawn),16.1
12,Cc1ccc(-c2c[n+](Cc3ccc(Cl)cc3)c3n2CCC3)cc1.[Cl-],-41.6
13,Cc1sc2ncnc(N3CCCCC3)c2c1C,-11.9
14,Cc1ccc(S(=O)(=O)N2CCCCC2)cc1NC(=O)Cn1ccc(C(F)(F)F)n1,-8.63
15,Cc1ccc(-c2nc(C(F)(F)F)cc(=O)[nH]2)cc1,12.7
16,O=C(NCc1ccc(F)cc1)c1cc2ccccc2o1,-13.4
17,O=c1c2ccccc2nc2n1C(CSCc1cccc(C(F)(F)F)c1)CS2 (stereo not drawn),-23.4
18,CC(C)/C=C/CN1CCCC(N2CCN(c3cccc(Cl)c3)CC2)C1 (stereo not drawn),-50.7
19,COc1ccccc1C(=O)Nc1nc(N)n(-c2ccccc2)n1,13.8
20,O=C(Nc1ccnn1C1CCN(Cc2cccc(OCCO)c2)CC1)C1CCCC1,-24.8
21,Cc1ccc2oc(C(=O)N(C)CCC(O)c3ccccc3)c(C)c2c1 (stereo not drawn),11.5
22,CC(C)c1ccc(NC(=O)C2C3C=CC4(O3)C2C(=O)N(CCN2CCOCC2)C4C(=O)NC2CCCCC2)cc1 (stereo not drawn),15.3

row,SMILES,"hERG current change (%, negative = inhibition) at 10uM [%]"
1,CCOc1ccccc1-n1nnnc1SCC(=O)NCC1(N2CCOCC2)CCCCC1,-67.7
2,CCOc1ccccc1NS(=O)(=O)c1ccc2c(c1)NC(=O)CCS2,-46
3,Cc1ccc(CC(CC(=O)Nc2cccc(C(F)(F)F)c2)C(=O)O)cc1 (stereo not drawn),18
4,COc1ccc(C)cc1S(=O)(=O)N(C)CC(=O)N1CCCC1,13.2
5,O=C(Cc1ccccc1)NCCc1c[nH]c2ccccc12.O=C(O)C(=O)O,16.4
6,Cn1c(SCC(=O)O)nnc1-c1cccc(NC(=O)c2cccc3ccccc23)c1,7.15
7,COc1cccc(C2C(C(=O)c3cc4ccccc4o3)=C(O)C(=O)N2c2cc(C)on2)c1 (stereo not drawn),7.91
8,Cc1ccccc1-c1nc(CN2CCCC(C(=O)NCCCN3CCOCC3)C2)c(C)o1 (stereo not drawn),-7.84
9,CC(C)CNS(=O)(=O)c1ccc(OCC(=O)NCc2ccco2)cc1,-11.6
10,COc1ccc(C(=O)CN(C(=O)c2ccc(Cl)cc2)N2C(=O)C3CCCCC3C2=O)cc1 (stereo not drawn),-6.63
11,C/C(=N\NC(=O)c1ccc(Cl)cc1)c1ccc(Br)s1,2.93
12,CC(C)N(C(=O)CSc1nnc(CSc2ncccn2)n1C)C(C)C,32.8
13,O=C(Nc1nnc(-c2ccco2)o1)c1cccc(N2C(=O)CCC2=O)c1,7.91
14,CCn1ncc(Cl)c1C(=O)Nc1ccc2c(c1)CCC2,3.85
15,CC(C)(C)OC(=O)N1CCC(C(=O)NCC2CCCO2)CC1 (stereo not drawn),16.5
16,CCN1C(=O)C2(C(C(=O)c3ccc(C)o3)=C(O)C(=O)N2CCCN2CCOCC2)c2ccccc21 (stereo not drawn),0.0517
17,CCN1C(=O)[C@@H]2[C@@H](c3ccc(-c4ccc5c(c4)OCO5)cc3)N3CCCC[C@@]3(C(=O)OC)[C@@H]2C1=O.O=C(O)C(F)(F)F,21
18,CCOc1cc(/C=C(\C#N)C(=O)NCC2CCCO2)ccc1O (stereo not drawn),-3.03
19,O=C(Cn1cc(C(F)(F)F)ccc1=O)NCc1ccc(F)cc1,15.6
20,CC1CCC(C(C)C)C(OCC(O)CN2CCOCC2)C1.Cl (stereo not drawn),-0.613
21,COC(=O)c1oc2ccc(Br)cc2c1NC(C)=O,3.19
